KB-3-1 tox: kills parental KB-3-1 adenocarcinoma cells; 400,000 tested, 1.4% active; KB-3-1 viability, CellTiter-Glo ATP luminescence, 72 h; Potency, µM (top dose mostly 46.1 µM), actives largely listed as cytotoxic; note: % is set by controls: 0 for no effect and ±100 for the full control effect; nearly all actives have a fitted effect of over 60% in size
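Parental KB-3-1 viability, qHTS format: 72 h compound exposure, 37 °C; CellTiter-Glo; media-only wells and DMSO plates as controls; concentration-effect fits on corrected data.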
KB-V1 MDR tox: KB-V1 MDR subline cytotoxicity; KB-V1 MDR cells viability, CellTiter-Glo, 72 h; Potency, µM (titrated, usually from 46.1 µM), actives largely listed as cytotoxic; 400,000 tested, 3.4% active; note: % is set by controls: 0 for no effect and ±100 for the full control effect; nearly all actives have a fitted effect of over 60% in size
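Cytotoxicity toward P-gp-expressing KB-V1 cells was determined as loss of CellTiter-Glo luminescence after 72 h at 37 degrees C. Compounds were tested in quantitative HTS format across a concentration range, with curves fitted to normalized data.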
SW480 rerep: DNA re-replication induction in SW480 cells; SW480 DNA re-replication, Hoechst DNA content imaging, 48 h; Potency, µM (doses to about 46.1 µM), without a hit: at the highest dose re-replication activation, actives largely listed as activators; 340,000 tested, 1.8% active; note: % of control where 0% means no effect; nearly all actives have a fitted effect of over 55% in size
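Readout is total intensity of Hoechst-stained nuclei, excited at 405 nm and collected at 500-530 nm. Compound treatment lasted 48 hr at 37 C in 5% CO2 before staining.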
MCF10A rereplic: induces DNA re-replication in MCF 10a normal breast cells; 350,000 tested, 2.9% active; AID 624296; MCF 10A DNA re-replication, Hoechst nuclear intensity, 48 h; Potency, µM (doses to about 46.1 µM), for inactives: at the top dose activity, positive = re-replication, most hits filed as activators; note: % of control where 0% means no effect; nearly all actives have a fitted effect of over 50% in size
HT1080 IDH1KD tx: kills HT-1080 cells with IDH1 knockdown | HT-1080 IDH1 knockdown viability, ATP luminescence, 48 h | Potency, µM (top dose mostly 46.1 µM), for inactives: at the highest dose activity, negative = toxicity, usual class: cytotoxic | 360,000 tested, 2% active | AID 686971;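 note: 0% = DMSO wells and -100% = cell-free medium wells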
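Assay cells: HT-1080 with IDH1 knockdown, 750 per well, RPMI/5% FBS. Exposure: 48 h at 37 °C following 2 h pre-incubation. Read: CellTiter-Glo luminescence; fitted concentration-response, curve class assigned.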
HT1080-NT tox: kills 2HG-producing HT-1080-NT fibrosarcoma cells; HT-1080-NT fibrosarcoma viability, CellTiter-Glo ATP luminescence, 48 h; Potency, µM (doses to about 46.1 µM), for the others: at the top dose activity, negative = less viability, hits mostly cytotoxic; 360,000 tested, 1.6% active;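 note: NT is the 2HG producing partner of a matched IDH1 knockdown line; 0% = DMSO-treated cells and -100% = media-only wells without cells; nearly all actives have a fitted effect of over 55% in size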
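HT-1080-NT fibrosarcoma cells (2HG-overproducing), 750 cells/well in RPMI with 5% FBS, dosed after 2 h and incubated 48 h at 37C. CellTiter-Glo luminescence normalized to DMSO and no-cell wells; concentration-response curves fitted and classed.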
* hit, by the source's call; i = inactive; ? = inconclusive; . = no result given; [ ] = dose if it differs, or a comment. The list is not random: actives were taken first. Their share in the collection is about 7.9%. Calls come from the whole dose curve; as a rule, active = well fitted curve in the direction sought with a large enough effect; inconclusive = small, poorly fitted or top-dose-only effect, or another doubt; inactive = no such curve, though single readings can be large; an effect the other way counts as inactive or inconclusive. Potency is the fitted concentration of half-maximal effect.

SMILES	KB-3-1 tox	KB-V1 MDR tox	SW480 rerep	MCF10A rereplic	HT1080 IDH1KD tx	HT1080-NT tox
COc1cccc(C(=O)N/N=c2\sc3ccccc3n2C)c1	i	?	.	3.0%	19.0%	8.6%
Cc1ccc(S(=O)(=O)Nc2cccc(-c3cn4ccsc4n3)c2)cc1	?	23.1µM*	?	13µM*	?	?
COc1ccc(C)cc1NC(=O)Nc1ccc2c(c1)CCC2	i	i	-9.2%	23.1µM*	0.0%	-4.9%
O=C(Nc1nc2ccccc2n1Cc1ccccc1)c1ccc(COc2ccccc2[N+](=O)[O-])o1	i	?	?	?	6.2%	-1.8%
COc1ccc(-c2cccc(C3CC=CC4C3C(=O)N(Cc3ccccc3)C4c3ccc(C(F)(F)F)cc3)c2)cc1 (stereo not given)	?	i	11.9%[9.22 µM]	?	-14.5%	-2.9%
Cc1cccc(-n2ncc3c(Nc4c(C)cc(C)cc4C)ncnc32)c1	9.2µM*	?	.	.	.	.
Clc1ccc(-c2noc3ncnc(N4CCCCC4)c23)cc1	i	i	.	.	.	.
COc1ccccc1C=NN=C(NN=Cc1ccccc1OC)NN=Cc1ccccc1OC	?	20.6µM*	?	26.2%	?	?
CC(Cl)=CCn1c(NCCc2ccccc2)nc2c1c(=O)n(C)c(=O)n2C	i	i	.	.	-1.2%	-2.0%
CC(C)(C)OC(=O)N1CCC(N2CCN(Cc3ccccc3)C(=O)C2=O)CC1	i	i	.	.	.	.
O=[N+]([O-])c1ccc(Sc2cc[n+]([O-])c3ccccc23)c([N+](=O)[O-])c1	i	?	0.82µM*	19.5%	18.4µM*	16.4µM*
CCCn1c(=O)[nH]c2ccccc21	i	i	-6.5%	-1.5%	9.2%	16.7%
Cc1ccc(-c2nnn(CC(=O)N(c3ccccc3)C(C(=O)NCC3CCCO3)c3ccc(F)cc3)n2)o1 (stereo not given)	i	i	1.1%	-18.3%	10.4%	18.2%
COc1ccc2nc(N3CCC(C)CC3)c(C#N)cc2c1	i	i	20.6µM*	5.8µM*	15.4%	10.5%
COc1ccc(Cl)cc1N(C)c1nc(N2CCN(S(=O)(=O)c3ccc(C)cc3)CC2)c2ccccc2n1	.	.	.	.	19.3%	-14.7%
O=C(c1ccc2c(c1)CCN2S(=O)(=O)c1ccc(Cl)cc1)N1CCN(c2ccccc2F)CC1	i	i	.	.	.	.
COc1cc(NC(=O)c2cccc3c(-c4cnn(C)c4)coc23)cc(OC)c1OC	i	?	.	.	?	?
Cc1cc(C)c2c(n1)SCC(=O)N2CC(=O)Nc1cccc(C)c1C	i	i	.	.	.	.
COc1ccc(C#Cc2c[nH]c(=O)c3cncnc23)cc1OC	.	.	.	.	-5.1%	-13.4%
CC(=O)c1cc(C#N)c(SCCC(C)C)nc1C	i	i	0.7%	1.8%	-0.7%	8.8%
CSc1nnc(C)c(/C=C/Nc2ccc(F)cc2F)n1	i	?	19.9%	18.4µM*	16.4µM*	?
O=C(COc1ccccc1F)NC1CC(=O)N(c2ccc3c(c2)OCCO3)C1 (stereo not given)	i	i	.	.	.	.
O=C(NCc1ccccn1)c1cn(-c2ccccc2)nc1-c1ccc(Cl)cc1	i	3.66µM*	-8.0%	?	-6.3%	1.7%
O=C(NCc1cccs1)c1cccc2c(-c3ccc(F)c(F)c3)coc12	i	i	.	.	-18.3%	-15.0%
C#CCOCCOCCOCCNc1nc(N2CCN(C(=O)CCCCCCCCCCNC(=O)Cn3cc(C[C@@H](C)O)nn3)CC2)nc(N2CCN(C(=O)CCCCCCCCCCNC(=O)[C@@H](CCC(=O)O)n3cc(CCCCCN)nn3)CC2)n1	i	i	-6.2%	-2.4%	-9.2%	-5.7%
SMILES	KB-3-1 tox	KB-V1 MDR tox	SW480 rerep	MCF10A rereplic	HT1080 IDH1KD tx	HT1080-NT tox
Cc1ccccc1NC(=O)c1cccc(Cn2cc(Br)c([N+](=O)[O-])n2)c1	i	i	0.6%	3.2%	-21.0%	-5.1%
CC1=CC(C)(C)Nc2ccc(OS(=O)(=O)c3ccc(C)cc3)cc21	i	14.6µM*	-5.8%	?	-18.0%	-0.2%
Cc1ccc(CN(C)C(=O)c2ccccc2Oc2ccccc2)o1	i	20.6µM*	?	6.5%	-5.8%	-5.8%
COCCn1c(C)cc(C(=O)CSc2nc3ccccc3c(=O)[nH]2)c1C	i	?	2.6%	7.9%	?	-8.6%
COc1cccc(-c2nnc(NC(=O)c3ccccc3Br)o2)c1	?	i	?	-2.2%	?	?
Cc1ccc(OCC(=O)Nc2ccc(O)c(-c3nc4ccccc4o3)c2)cc1	?	?	-5.6%	16.4µM*	?	?
Cc1ccc(C(=O)N/C(=C\c2ccc(-c3cccc([N+](=O)[O-])c3)o2)C(=O)NCCCN2CCOCC2)cc1	?	?	?	3.7%	?	18.4µM*
COC(=O)c1ccccc1NC(=O)Cn1cnc2c(cnn2-c2ccccc2)c1=O	i	6.51µM*	-5.2%	-6.8%	4.2%	18.5%
Oc1ccc(Cl)cc1C1=NNC(c2ccc(Cl)cc2)C1 (stereo not given)	23.1µM*	?	?	18.4µM*	?	-18.0%
COc1cc(Cl)c(C)cc1NC(=O)CSCC#N	i	i	-8.5%	0.5%	-28.9%	10µM*
O=C(Cc1cccc(NC(=O)C2CCCN(C(=O)C3CCCCC3)C2)c1)Nc1ccc(C(=O)N2CCCCC2)cc1 (stereo not given)	i	?	-0.2%[9.22 µM]	12.4%	15.5%	9.9%
CN(Cc1ccc(F)cc1)C(=O)C(Cc1ccccc1)NC(=O)c1ccccc1 (stereo not given)	i	10.3µM*	-94.6%	-17.4%	0.9%	-3.6%
COc1ccc(NC(=O)CSc2nc3sc(C)c(C)c3c(=O)n2Cc2ccco2)cc1	i	?	?	14.6µM*	?	-0.3%
CCCCOCCCNC(=O)C[C@@H]1C[C@@]2(C(=O)OCC)CCCC=C2N(Cc2cccc3ccccc23)C1=O	?	18.4µM*	.	.	?	?
Cc1nn(-c2nc(-c3ccco3)cc(C(F)(F)F)n2)c(C)c1Br	i	i	-2.5%	0.3%	26.8%	28.5%
Cc1[nH]c2ccccc2c1/C=N/NC(N)=S	i	i	1.6%	3.4%	23.0%	7.4%
COc1cc(C2NCC(c3ccc(Cl)cc3Cl)c3c2[nH]c2ccccc32)cc(OC)c1OC (stereo not given)	18.4µM*	?	?	18.4µM*	14.6µM*	18.4µM*

Screens (PubChem BioAssay)
